Screening data: PubChem BioAssay, National Center for Advancing Translational Sciences (NCATS)
A selection: hits, their analogues and other compounds. The true share with any hit is near 3.4%.
Giardia FBPA inh – qHTS Assay for Inhibitors of Fructose-1,6-bisphosphate Aldolase from Giardia Lamblia | A8B2U2 | Potency, µM (series often up to 59.6 µM), without a hit: top-dose activity, negative = inhibition, most hits filed as inhibitors | 290,000 compounds, 0.71% hits | purified Giardia FBPA; further: nearly all actives have a fitted effect of over 55% in size
Target sequence (A8B2U2 whole entry, looked up): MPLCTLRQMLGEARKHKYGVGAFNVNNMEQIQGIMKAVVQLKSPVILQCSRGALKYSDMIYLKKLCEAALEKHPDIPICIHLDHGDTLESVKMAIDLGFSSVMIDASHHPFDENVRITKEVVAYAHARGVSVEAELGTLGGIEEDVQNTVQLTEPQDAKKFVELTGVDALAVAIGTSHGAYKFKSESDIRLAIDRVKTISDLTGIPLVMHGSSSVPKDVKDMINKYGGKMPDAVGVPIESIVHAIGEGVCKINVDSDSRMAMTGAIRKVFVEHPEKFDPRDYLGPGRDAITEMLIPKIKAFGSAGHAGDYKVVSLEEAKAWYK
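40 nM FBPA preincubated 10 min at RT with compound (up to 57.5 uM final), then substrate plus GAPDH/TPI/NAD/arsenate coupling and diaphorase/resazurin added. Fluorescence read after 20 min at RT, 525/598 nm.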
AmpC detergent – qHTS Inhibitors of AmpC Beta-Lactamase (assay with detergent); 370,000 compounds, 0.041% hits; AmpC hydrolysis of nitrocefin, absorbance 480 nm, 0.01% Triton; Potency, µM (series often up to 114 µM), for inactives: top-dose activity change, negative = inhibition, usual class: inhibitors; P00811;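 further: 0% = no-compound wells and -100% = no-enzyme wells; nearly all actives have a fitted effect of over 25% in size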
Target sequence (P00811 whole entry, looked up): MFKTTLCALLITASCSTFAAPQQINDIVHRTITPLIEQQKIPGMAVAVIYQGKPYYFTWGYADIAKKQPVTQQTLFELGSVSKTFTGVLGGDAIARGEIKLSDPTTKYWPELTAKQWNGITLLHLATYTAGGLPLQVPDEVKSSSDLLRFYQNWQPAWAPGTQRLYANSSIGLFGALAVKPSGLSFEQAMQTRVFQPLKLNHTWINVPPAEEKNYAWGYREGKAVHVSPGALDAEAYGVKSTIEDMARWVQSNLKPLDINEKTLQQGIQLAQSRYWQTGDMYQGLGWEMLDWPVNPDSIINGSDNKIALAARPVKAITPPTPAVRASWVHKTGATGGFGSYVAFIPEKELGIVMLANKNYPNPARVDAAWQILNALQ
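20 mM phosphate pH 7.0 + 0.01% (detergent screen) or 0.0001% Triton X-100; 5.3 nM AmpC reagent; cpd preinc 15 min RT; nitrocefin (800 uM stock) to start; A480 q20 s × 4 min; Activity was normalised to no-enzyme and no-compound control wells.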
AmpC no deterg – qHTS Inhibitors of AmpC Beta-Lactamase (assay without detergent); AmpC nitrocefin hydrolysis, absorbance 480 nm, 0.0001% Triton; Potency, µM (highest dose often 57.1 µM), for the others: top-dose activity change, negative = inhibition, actives largely listed as inhibitors; 330,000 compounds, 0.52% hits;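 further: plate controls were no compound for no effect and no enzyme for full effect; nearly all actives have a fitted effect of over 20% in size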
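AmpC (5.3 nM in the dispensed reagent) in 20 mM phosphate pH 7.0 with 0.01% (detergent screen) or 0.0001% Triton X-100 was preincubated with compounds for 15 min at room temperature. Nitrocefin was then added from an 800 uM solution, and hydrolysis was followed at 480 nm.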
Sm TGR inh – qHTS Assay for the Inhibitors of Schistosoma Mansoni Peroxiredoxins | 360,000 compounds, 3% hits | purified TGR, DTNB reduction, TNB absorbance 405 nm | Potency, µM (titrated, usually from 114 µM), inactives show at the top dose activity change, negative = inhibition, actives largely listed as inhibitors; further: nearly all actives have a fitted effect of over 60% in size
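First, TGR (20 nM dispensed) and NADPH were mixed with compound. Second, a 15 min room-temperature incubation followed. Third, further NADPH and then DTNB were added to start the reaction. Finally, TNB absorbance was monitored kinetically.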
RE007 growth inh – qHTS Assay for Inhibitors of the HIV-1 protein Vpr; S. pombe RE007 Vpr strain, BacTiter-Glo ATP luminescence, 24 h; Potency, µM (titrated, usually from 92.2 µM), without a hit: at the highest dose activity change, negative = less growth, hits mostly inhibitors; 360,000 compounds, 0.21% hits; AID 651644, 2012; active means well fitted falling curve with a large enough effect; inconclusive means small, poorly fitted or top-dose-only effect; inactive means no such curve, though single readings can be large or run the other way; further: nearly all actives have a fitted effect of over 50% in size
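Fission yeast strain RE007, carrying one chromosomally integrated HIV-1 vpr copy, was seeded at OD 0.01 in PMG+AL medium with 23 nL pinned compound. After 24 h at 30 °C and 99% humidity, viability was read by BacTiter-Glo luminescence.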
An asterisk follows results filed as active; ? = inconclusive; . = no result shown; [ ] = remark or other dose. Unless noted, the call rests on the fitted dose curve; in most records, active means well fitted curve in the direction sought with a large enough effect; inconclusive means small, poorly fitted or top-dose-only effect, or another doubt; inactive means no such curve, though single readings can be large; an effect the other way counts as inactive or inconclusive. Unless noted, on the % scale 0 is the no-effect control and ±100 the full control effect; potency means the concentration at half of the fitted maximal effect.

SMILES	Giardia FBPA inh	AmpC detergent	AmpC no deterg	Sm TGR inh	RE007 growth inh
CN(Cc1ccccn1)C(=O)CC1C(=O)NCCN1Cc1cccc(Oc2ccccc2)c1 (stereo not given)	-14.7%	-5.2%	121.0%	50.1µM*	25.5%
COc1ccc(S(=O)(=O)N[C@@H](CSCc2ccccc2)C(=O)O)cc1	.	-7.5%	-9.4%	39.8µM*	17.5%
CC(=O)Nc1c2c(nn1-c1ccccc1C)CS(=O)C2 (stereo not given)	1.2%	-7.7%	-9.8%	50.1µM*	4.6%
N#Cc1c(N)oc(-c2ccco2)c1-c1ccco1	-26.7%	-7.7%	-30.1%	35.5µM*	0.9%
CS(=O)(=O)N1CCCC(C(=O)Nc2ccc(F)cc2)C1 (stereo not given)	18.8%	-9.1%	-4.4%	-12.2%	9.1%
Cc1c(OCC(F)(F)F)ccnc1CS(=O)c1nc2ccccc2[nH]1 (stereo not given)	-14.7%	?	-15.1%	-18.4%	-1.7%[18.4 µM]
COc1ccccc1C(=O)NC(=O)COC(=O)c1nc2nc(C)cc(C)n2n1	.	-16.0%	-14.5%	5.0%	-1.9%
CCN(CC)c1nc(-c2ccc(Cl)cc2)cc(C(F)(F)F)c1C#N	-1.0%	3.1%	-11.4%	8.7%	-1.7%
COc1cc2c(cc1OC)CN(C(=O)COc1ccccc1[N+](=O)[O-])CC2	2.5%	-6.8%	121.9%	-12.1%	-5.1%
C[C@@]12CCC=C[C@H]1[C@H](c1ccoc1)N(Cc1ccccc1)C2=O	9.6%	-3.2%	17.7%	35.5µM*	-2.8%
Cc1c(O)ccc(C(=O)CN2CCN(c3ccccc3)CC2)c1O	-4.2%	?	-25.5%	22.4µM*	15.1%
O=C(NCc1ccc(F)cc1)c1c(O)c2cccc3c2n(c1=O)CCC3	8.3%	?	-20.3%	1.1%	14.7%
CN(C)S(=O)(=O)c1ccc(C(=O)NCC(c2cccs2)N2CCOCC2)cc1 (stereo not given)	.	-18.1%	-6.2%	56.2µM*	20.5%
Cc1ccccc1NC(=O)c1cc(-c2ccco2)nc2ccccc12	.	.	.	.	1.1%
Cc1cccc(C(C)n2nnc3ccccc32)c1O (stereo not given)	.	-14.1%	-27.3%	0.3%	26.7%
CCCOC(=O)c1c(N)n(Cc2cccs2)c2nc3ccccc3nc12	-7.9%	?	-56.5%	-10.7%	-6.0%
CCCc1c(-c2cccc(Cl)c2)ncn1Cc1ccccc1OC	.	.	.	.	-23.9%
O=C(O)CCC(=O)CCC(=O)c1ccccc1	1.7%	5.3%	0.6%	44.7µM*	17.0%
CCOC(=O)/C=C/C(=O)Nc1cc(S(=O)(=O)Nc2ccc(OC)cc2)ccc1N1CCOCC1	.	-9.5%	-8.7%	31.6µM*	-4.3%
NC(=O)c1ccsc1NC(=O)c1nc(-c2ccccc2)n(-c2ccccc2)n1	-10.6%	-8.1%	3.98µM*	-4.6%	-2.0%
Cc1ccccc1CN1CCN(Cc2ccccc2)CC1	4.0%	2.3%	-12.4%	13.1%	8.2%
O=C(CCC(=O)c1cccs1)NCCc1ccc(F)cc1	.	?	-38.6%	-24.3%	0.4%
Cc1cc(O)c(C(=O)/C=C/c2cccc([N+](=O)[O-])c2)c(=O)o1	-6.6%	1.4%	14.1µM*	0.0%	-3.4%
CCCOc1ccc(/C(O)=C2/C(=O)C(=O)N(CCN(C)C)C2c2ccco2)cc1 (stereo not given)	-16.0%	1.5%	-28.6%	44.7µM*	0.1%
O=c1c(-c2ccccc2)coc2cc(O)cc(O)c12	19.9µM*	.	.	.	.
SMILES	Giardia FBPA inh	AmpC detergent	AmpC no deterg	Sm TGR inh	RE007 growth inh
COc1ccc(OC)c(NC(=O)CCc2nnc3ccc(NCc4ccco4)nn23)c1	.	-6.8%	53.6%	-19.9%	-6.2%
Cc1oc(/C=N/NS(=O)(=O)c2ccccc2)cc1Br	2.0%	-1.6%	-7.8%	0.112µM*	-7.9%
NC(=O)CSC1=N/C(=C\c2ccco2)C(=O)N1c1ccc(OC(F)F)cc1	-8.0%	?	-38.1%	44.7µM*	-3.0%
CCNc1ccc2noc3c2c1C(=O)c1ccccc1-3	-22.3%	1.2%	137.0%	1.8%	-20.3%
CCc1nnc(NC(=O)c2cc(-c3ccccn3)nc3ccccc23)s1	-0.4%	-9.1%	3.2%	-6.9%	13.3%
COc1cc(/C=C2\CC/C(=C\c3cc(OC)c(O)c(OC)c3)C2=O)cc(OC)c1O	1.58µM*	?	38.7%	28.2µM*	4.8%
Cc1cccc(NC(=O)c2cc(-c3ccco3)nc3ccccc23)n1	-8.7%	?	-34.1%	20µM*	-9.6%
Cc1ccc(/C=N/n2c(C3CCCCC3)n[nH]c2=S)o1	-7.3%	-6.9%	-29.2%	-3.7%	10.3%
CSCC[C@H](NC(=O)Nc1ccccc1C)C(=O)O	1.0%	-1.4%	0.3%	5.6%	5.4%
O=c1c(O)c(-c2ccc(O)c(O)c2)oc2c(O)c(O)cc(O)c12	7.06µM*	.	.	.	.
Cc1oc(-c2ccccc2Cl)nc1CSCC(=O)N1CCCC1	-3.6%	-9.9%	72.0%	?	10.0%
COC(=O)c1ccc(-n2ccnc2)cc1	7.3%	-1.9%	-1.2%	0.1%	2.8%
[O-]/C(=C(\C(=S)Nc1ccc(SC(F)F)cc1)[n+]1cccc(CO)c1)c1ccc(Cl)s1	-17.6%	-17.3%	-45.9%	-11.1%	-0.4%
Cc1ccc(N(CC(O)COCc2ccco2)S(=O)(=O)c2ccc(C)cc2)cc1 (stereo not given)	7.7%	?	0.9%	8.91µM*	-5.5%
Cc1cc(=O)[nH]c(N/N=C/CCc2ccccc2)n1	-15.8%	3.6%	-21.1%	-0.7%	5.3%
COc1ccccc1N(CC(=O)NCc1ccco1)S(=O)(=O)c1ccc(C)cc1	-13.5%	?	-38.6%	39.8µM*	15.9%
Cc1ccc2c(CC(=O)OCC(=O)N(CC(C)C)c3c(N)n(Cc4ccccc4)c(=O)[nH]c3=O)coc2c1	.	-14.4%	-24.7%	-1.3%	-6.3%
Cc1ccccc1-n1c(O)c(C(c2ccncc2)c2c(O)n(-c3ccccc3C)c(=O)[nH]c2=O)c(=O)[nH]c1=O	-2.0%	-4.5%	-6.9%	1.12µM*	-1.9%
COC(=O)C1=C(C)NC(=O)/C1=C\c1cc(C)n(-c2ccccc2F)c1C	?	-4.1%	-23.6%	14.1µM*	2.0%
Cn1nnnc1Sc1ncnc2scc(-c3ccccc3)c12	8.1%	?	-10.6%	1.2%	-1.6%
Cc1ccn2c(NCc3ccc4c(c3)OCO4)c(-c3ccc(O)cc3)nc2c1	0.8%	?	-3.8%	-19.7%	-2.8%
Cn1c(=O)cc(OCC(=O)N2CCN(C3CCCCC3)CC2)c2ccccc21	-14.1%	?	0.891µM*	-3.5%	-4.2%
COC(=O)c1ccc(CSc2nc3scc(-c4cccs4)c3c(=O)[nH]2)o1	-9.9%	-10.3%	10µM*	?	-2.0%
